Results: PubChem BioAssay (NCATS)
Results filed as inconclusive are left out. Some structures have more than one record in an assay (separate samples or runs), and their calls can disagree. Active and inactive are the calls of the source. The call rests on the fitted dose curve; in most records, active means well fitted curve in the direction sought with a large enough effect; inconclusive means small, poorly fitted or top-dose-only effect, or another doubt; inactive means no such curve, though single readings can be large; an effect the other way counts as inactive or inconclusive.

Tests used:
[1] = Drug repurposing screens with cells derived from glioblastoma tumor samples (AID 1345199); conditions: GBM patient neurospheres viability, ATP luminescence, 48 h; further: nearly all actives have a fitted effect of over 40% in size; on activity, negative = cell killing: on the % scale 0 is the no-effect control and ±100 the full control effect
How it was run: (§1)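 Four patient lines of CD133+ GBM neurospheres were screened at several concentrations; hits were retested in those lines plus three slower-growing GBM lines, using 48-hour treatment and ATP-based viability.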

[2] = qHTS assay to identify inhibitors of the type 1 interferon - major histocompatibility complex class I in skeletal muscle: Counter screen cell viability and HiBit confirmation (AID 1347412); conditions: iHSKM muscle cells + IFN-b, HiBiT or CellTiter-Glo, 24 h; further: nearly all actives have a fitted effect of over 60% in size
How it was run: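 Human myoblast knock-in line, 4.0 ng/ml IFN-beta stimulation, 24 h compound treatment. Endpoints: HiBiT lytic luminescence (HLA-B level) and CellTiter Glo (ATP). Dosing 12 concentrations, 3-fold steps, 46 uM highest final.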

MKL-1 = test: qHTS assay to identify novel small-molecules to repurpose for Merkel cell carcinoma treatment (AID 1296009); conditions: MCC and control cell lines, CellTiter-Glo viability, 72 h; series mostly up to 46 µM; further: nearly all actives have a fitted effect of over 60% in size
How it was run: (§2)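 Cells were incubated with compound for 72 hr at 37 degree celsius before CellTiter-Glo addition. Luminescence was normalized with no-cell wells as full cytotoxicity and DMSO as baseline.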

MKL-2 = test: as above; conditions: MCC and control cell lines, CellTiter-Glo viability, 72 h; series mostly up to 46 µM
How it was run: as §2

UISO = test: as above; conditions: MCC and control cell lines, CellTiter-Glo viability, 72 h; series mostly up to 46 µM
How it was run: as §2

WaGa = test: as above; conditions: MCC and control cell lines, CellTiter-Glo viability, 72 h; series mostly up to 46 µM
How it was run: as §2

C33A = test: Primary qHTS to identify gynecologic anti-cancer compounds using libraries of approved drugs and bioactive compounds (AID 1345084); conditions: Gynecologic cancer cell panel viability, ATPlite luminescence, 48 h; series mostly up to 57.5 µM; further: nearly all actives have a fitted effect of over 55% in size
How it was run: (§3)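 In this quantitative HTS, cell killing is estimated from loss of ATP-dependent luciferase light. Cells see five compound concentrations over a 48 h exposure.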

CAOV3 = test: as above; conditions: Gynecologic cancer cell panel viability, ATPlite luminescence, 48 h; series mostly up to 57.5 µM
How it was run: as §3

Es-2 = test: as above; conditions: Gynecologic cancer cell panel viability, ATPlite luminescence, 48 h; series mostly up to 57.5 µM
How it was run: as §3

HeLa = test: as above; conditions: Gynecologic cancer cell panel viability, ATPlite luminescence, 48 h; series mostly up to 57.5 µM
How it was run: as §3

Hek293T = test: as above; conditions: Gynecologic cancer cell panel viability, ATPlite luminescence, 48 h, control line for the selectivity index; series mostly up to 57.5 µM
How it was run: as §3

JEG-3 = test: as above; conditions: Gynecologic cancer cell panel viability, ATPlite luminescence, 48 h; series mostly up to 57.5 µM
How it was run: as §3

OV90 = test: as above; conditions: Gynecologic cancer cell panel viability, ATPlite luminescence, 48 h; series mostly up to 57.5 µM
How it was run: as §3

Tov-21-G = test: as above; conditions: Gynecologic cancer cell panel viability, ATPlite luminescence, 48 h; series mostly up to 57.5 µM
How it was run: as §3

Tov112D = test: as above; conditions: Gynecologic cancer cell panel viability, ATPlite luminescence, 48 h; series mostly up to 57.5 µM
How it was run: as §3

astro = control astrocytes; test: Drug repurposing screens with cells derived from glioblastoma tumor samples (AID 1345199); conditions: viability, ATP luminescence, 48 h; series mostly up to 45.9 µM; further: nearly all actives have a fitted effect of over 40% in size; on activity, negative = cell killing: on the % scale 0 is the no-effect control and ±100 the full control effect
How it was run: as §1

CASKI = test: Primary qHTS to identify gynecologic anti-cancer compounds using libraries of approved drugs and bioactive compounds (AID 1345084); conditions: Gynecologic cancer cell panel viability, ATPlite luminescence, 48 h; series mostly up to 57.5 µM; further: nearly all actives have a fitted effect of over 55% in size
How it was run: as §3

PA-1 = test: as above; conditions: Gynecologic cancer cell panel viability, ATPlite luminescence, 48 h; series mostly up to 57.5 µM
How it was run: as §3

SKOV3 = test: as above; conditions: Gynecologic cancer cell panel viability, ATPlite luminescence, 48 h; series mostly up to 57.5 µM
How it was run: as §3

[3] = at 91.6 µM (top of the series), tumour line B
[4] = at 99.2 µM (top of the series), tumour line C
[5] = at 45.9 µM (top of the series), tumour line B
[6] = at 45.9 µM (top of the series), tumour line D
[7] = at 46.1 µM (top of the series), tumour line C
Potency means the concentration at half of the fitted maximal effect.

CCCOC(=O)c1ccc(O)cc1
inactive: activity, negative = cell killing [1, 3] -21% | activity, negative = cell killing ([1]; at 91.6 µM (top of the series), tumour line D) -29.2% | activity, negative = cell killing [1, 4] -27.8%

[O-][n+]1ccccc1SSc1cccc[n+]1[O-]
active: Potency ([1]; tumour line B) 15.8 µM | Potency ([1]; tumour line D) 7.08 µM | Potency ([2]; HiBiT) 0.496 µM | Potency ([2]; Viability) 0.991 µM

CCCC(=O)OC[C@@H](OC(=O)CCC)[C@@H](OC(=O)CCC)[C@H](Cn1c2nc(=O)[nH]c(=O)c-2nc2cc(C)c(C)cc21)OC(=O)CCC
active: Potency ([1]; tumour line D) 12.6 µM

CC(=O)SCC(CC(=O)c1ccc(C)cc1)C(=O)O (stereo unspecified)
inactive: Potency (MKL-1) | Potency (MKL-2) | Potency (UISO) | Potency (WaGa) | Potency (C33A) | Potency (CAOV3) | Potency (Es-2) | Potency (HeLa) | Potency (Hek293T) | Potency (JEG-3) | Potency (OV90) | Potency (Tov-21-G) | Potency (Tov112D) | activity, negative = cell killing [1, 5] -14.9% | activity, negative = cell killing [1, 6] -21.8% | activity, negative = cell killing [1, 7] 1.92% | Potency (astro)

COc1cccc2c1C(=O)c1c(O)c3c(c(O)c1C2=O)C[C@@](O)(C(=O)CO)C[C@@H]3O[C@H]1C[C@H](N)[C@H](O[C@@H]2CCCCO2)[C@H](C)O1
inactive: Potency (HeLa)
active: Potency (MKL-1) 0.0944 µM | Potency (MKL-2) 0.0473 µM | Potency (UISO) 2.99 µM | Potency (C33A) 10 µM | Potency (CASKI) 12.6 µM | Potency (Es-2) 7.08 µM | Potency (Hek293T) 10 µM | Potency (PA-1) 2.51 µM | Potency (SKOV3) 12.6 µM | Potency (Tov112D) 1.58 µM | Potency (astro) 12.6 µM

Clc1ccccc1-c1nc(-c2ccncc2)no1
active: Potency (HeLa) 28.2 µM | Potency (SKOV3) 22.4 µM
inactive: Potency (MKL-1) | Potency (MKL-2) | Potency (UISO) | Potency (WaGa) | Potency (C33A) | Potency (CAOV3)

O=C(O)c1ccccc1Nc1cccc(C(F)(F)F)c1
inactive: Potency (MKL-1) | Potency (MKL-2) | Potency (UISO) | Potency (WaGa) | Potency (C33A) | Potency (CAOV3) | Potency (CASKI) | Potency (Es-2) | Potency (HeLa) | Potency (Hek293T) | Potency (JEG-3) | Potency (OV90) | Potency (PA-1) | Potency (Tov-21-G) | Potency (Tov112D) | activity, negative = cell killing [1, 5] -9.13% | activity, negative = cell killing [1, 6] -1.02% | activity, negative = cell killing ([1]; at 46 µM (top of the series), tumour line A) -4.14% | activity, negative = cell killing [1, 7] -6.5%

Nc1nc2ccc([N+](=O)[O-])cc2s1
inactive: Potency (MKL-1) | Potency (MKL-2) | Potency (C33A) | Potency (CASKI) | Potency (Es-2) | Potency (JEG-3) | Potency (OV90) | Potency (PA-1) | Potency (Tov-21-G) | Potency (Tov112D) | activity, negative = cell killing [1, 3] -13.3% | activity, negative = cell killing [1, 4] -20.5%
active: Potency ([1]; tumour line A) 39.8 µM

CCCCCCOc1ccccc1C(N)=O
active: Potency ([1]; tumour line A) 14.1 µM
inactive: Potency (MKL-1) | Potency (MKL-2) | Potency (C33A) | Potency (CAOV3) | Potency (CASKI) | Potency (Es-2) | Potency (HeLa) | Potency (Hek293T) | Potency (JEG-3) | Potency (OV90) | Potency (PA-1) | Potency (SKOV3) | Potency (Tov-21-G) | Potency (Tov112D) | activity, negative = cell killing [1, 7] -6.65%

Cc1c(C(=O)O)c(O)cc2c1C(=O)c1c(O)c([C@@H]3O[C@H](CO)[C@@H](O)[C@H](O)[C@H]3O)c(O)c(O)c1C2=O
inactive: Potency (MKL-1) | Potency (MKL-2) | Potency (UISO) | Potency (WaGa) | Potency (C33A) | Potency (CAOV3) | Potency (CASKI) | Potency (Es-2) | Potency (HeLa) | Potency (Hek293T) | Potency (JEG-3) | Potency (PA-1) | Potency (SKOV3) | Potency (Tov-21-G) | Potency (Tov112D) | activity, negative = cell killing [1, 5] -25.2% | activity, negative = cell killing [1, 6] -27.3% | activity, negative = cell killing [1, 7] 21.4%

COC(=O)c1nc(Cl)c(Cl)nc1N
active: Potency (MKL-1) 1.33 µM | Potency (MKL-2) 0.299 µM | Potency (UISO) 6.68 µM | Potency (WaGa) 1.5 µM | Potency (C33A) 8.91 µM | Potency (HeLa) 7.08 µM | Potency (Hek293T) 14.1 µM | Potency (PA-1) 14.1 µM | Potency (Tov-21-G) 12.6 µM | Potency (Tov112D) 3.16 µM | Potency ([2]; HiBiT) 2.22 µM | Potency ([2]; Viability) 11.1 µM

COC(=O)C1=C(C)NC(C)=C(C(=O)OCC(C)C)C1c1ccccc1[N+](=O)[O-] (stereo unspecified)
inactive: Potency (C33A) | Potency (CAOV3) | Potency (CASKI) | Potency (Es-2) | Potency (HeLa) | Potency (Hek293T) | Potency (JEG-3) | Potency (OV90) | Potency (PA-1) | Potency (Tov-21-G) | Potency (Tov112D) | activity, negative = cell killing [1, 7] -13.4%
active: Potency (MKL-1) 21.1 µM | Potency (MKL-2) 5.96 µM | Potency (UISO) 23.7 µM | Potency (WaGa) 21.1 µM | Potency ([1]; tumour line A) 10 µM | Potency ([1]; tumour line D) 14.1 µM

CN1CCN(c2cc3c(nn2)Oc2ccccc2N3C)CC1
active: Potency ([1]; tumour line A) 11.2 µM
inactive: Potency (MKL-1) | Potency (MKL-2) | Potency (UISO) | Potency (WaGa) | Potency (C33A) | Potency (CAOV3) | Potency (CASKI) | Potency (Es-2) | Potency (HeLa) | Potency (JEG-3) | Potency (OV90) | Potency (PA-1) | Potency (SKOV3) | Potency (Tov-21-G) | Potency (Tov112D) | activity, negative = cell killing [1, 5] -7.46% | Potency (astro)

CCCCC1C(=O)N(c2ccccc2)N(c2ccc(O)cc2)C1=O (stereo unspecified)
inactive: Potency (CASKI) | Potency (HeLa) | Potency (JEG-3) | activity, negative = cell killing ([1]; at 20 µM (top of the series), tumour line C) -14.9%
active: Potency (MKL-1) 1.5 µM | Potency (MKL-2) 0.596 µM | Potency (UISO) 6.68 µM | Potency (WaGa) 2.99 µM | Potency (Tov112D) 22.4 µM | Potency ([1]; tumour line A) 7.94 µM

Cc1cc(O)c2ccccc2c1O
active: Potency (MKL-1) 21.1 µM | Potency (WaGa) 23.7 µM | Potency ([1]; tumour line A) 35.5 µM
inactive: Potency (C33A) | Potency (CAOV3) | Potency (CASKI) | Potency (HeLa) | Potency (Hek293T) | Potency (JEG-3) | Potency (OV90) | Potency (SKOV3) | Potency (Tov112D) | activity, negative = cell killing [1, 7] 5.51%

Oc1c(Br)cc(Br)c2cccnc12
active: Potency (MKL-1) 11.9 µM | Potency (MKL-2) 4.22 µM | Potency (UISO) 7.5 µM | Potency (WaGa) 11.9 µM
inactive: Potency (C33A) | Potency (CAOV3) | Potency (CASKI) | Potency (HeLa) | Potency (JEG-3)
